The results in this text go back to PubChem BioAssay (NCATS).

Inconclusive results are not listed. Active and inactive are the calls of the source. Unless noted, calls follow the shape of the dose curve; as a rule, active = well fitted curve in the direction sought with a large enough effect; inconclusive = small, poorly fitted or top-dose-only effect, or another doubt; inactive = no such curve, though single readings can be large; an effect the other way counts as inactive or inconclusive.

The nature of assay [1]: High-throughput drug toxicity screening in the BPDCN cell line Cal-1 (AID 1224825; call rule not given here). Particulars: Cal-1 BPDCN cell viability, qHTS; at 45.8 µM (top of the series) unless noted. Put shortly:
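Viability of the BPDCN line Cal-1 is measured as ATP-based luminescence (CellTiter-Glo) following 48 h incubation with compounds. Percent activity uses DMSO-treated wells as 100% and 9.2 uM bortezomib as 0%.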
(In general: In qHTS, concentration-response curves come from the screen itself.)

Assay [2] is described as follows: qHTS assay for measurement of the activity of small molecule inhibitors on Zika virus induced Caspase-3 activity in human iPSC derived neural progenitor cells (hNPCs) (AID 1224857). Also: % of control where 0% means no effect; nearly all actives have a fitted effect of over 65% in size. An outline of the steps:
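After overnight (16–20 h) culture at 350 cells/well, hNPCs get compound, then ZIKV 2 FFU/cell one hour later. Six hours on, Caspase-Glo 3/7 is added and luminescence measured.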

Assay [3] in a line: qHTS assay for measurement of the activity of small molecule inhibitors on Zika virus induced Caspase-3 activity in human astrocytoma cells (AID 1224859).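 Also: plate controls were ZIKV-infected untreated cells for no effect and uninfected cells for full effect.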 An outline of the steps: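 Inhibition of Zika-induced caspase-3/7 activity: SNB-19 cells, 1 h compound pretreatment, ZIKV 2 FFU/cell for 6 h at 37 C, Caspase-Glo luminescence read-out.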
Assay [4] is described as follows: qHTS Screen of the MIPE 4.0 Collection Against Ewings Sarcoma (RDES) (AID 1259252). Also: nearly all actives have a fitted effect of over 35% in size. Also: potency is read from the fitted curve at half-maximal effect. An outline of the steps: (§1)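 Here, cells in 5% FBS RPMI were exposed for two days (48 h) to compound dilutions added four hours after plating. ATP-based CellTiter-Glo luminescence measured viability, normalized to vehicle and no-cell blanks.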
Assay [5] is described as follows: qHTS Screen of the MIPE 4.0 Collection Against Ewings Sarcoma (TC71) (AID 1259253). Also: nearly all actives have a fitted effect of over 40% in size. Also: potency is read from the fitted curve at half-maximal effect. Put shortly: as §1
Assay [6] in a line: qHTS Screen of the MIPE 4.0 Collection Against Ewings Sarcoma (EW8) (AID 1259255). Also: nearly all actives have a fitted effect of over 35% in size. Also: potency is read from the fitted curve at half-maximal effect.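 As to viability: 100% = DMSO-treated cells and 0% = medium-only wells without cells.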 Put shortly:
as §1

The nature of assay [7]: qHTS Screen of the MIPE 4.0 Collection Against Ewings Sarcoma (TC32) (AID 1259256). Also: nearly all actives have a fitted effect of over 45% in size. Also: potency is read from the fitted curve at half-maximal effect. Put shortly:
as §1

The nature of assay [8]: qHTS assay to identify small molecule inhibitors of chordoma cells - UCH-1 (AID 1259355). Also: nearly all actives have a fitted effect of over 55% in size. Also: potency is read from the fitted curve at half-maximal effect. An outline of the steps: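 A 48hr growth-inhibition format: each drug tested at 15 concentrations together with added auranofin, camptothecin, doxorubicin, rubitecan and topotecan, with cell viability quantified as CellTiter-Glo luminescence.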
Assay [9] can be described thus: qHTS assay to identify small molecule inhibitors of chordoma cells - UCH-2 (AID 1259356). Also: % is scaled to controls: 0 for no effect and ±100 for the full control effect.

With `CCN(CC)CCn1c(=O)c(Cc2ccc(OC)cc2)nc2ccccc21`, the viability (% of control) in [1] turned out to be 94.1%. Further, the Potency result in [2], in assay [3], in [4], in assay [5], in assay [6] and in [7] was “inactive” each time.

As for `Nc1nc(F)nc2c1ncn2[C@@H]1O[C@H](CO)[C@@H](O)[C@@H]1O`, the viability (% of control) in [1] came to 3.53%. The Potency entry in [2], in assay [3], in [8] and in assay [9] was “inactive” in each case. The Potency in assay [4] was 0.59 µM (active); in assay [5], 0.372 µM (active); in assay [6], 0.469 µM (active); in assay [7] it was 1.32 µM (active).

Turning to `CO[C@@]12[C@H](COC(N)=O)C3=C(C(=O)C(C)=C(N)C3=O)N1C[C@@H]1N[C@@H]12`, in [1], the viability (% of control) worked out at 2.42%. Besides, the Potency result in assay [2], in assay [3] and in assay [9] was “inactive” in each case. The Potency was 0.0332 µM (active) in assay [4]; 0.0418 µM (active) in assay [5]; 0.0662 µM (active) in [6]; 0.0037 µM (active) in [7]; 17.8 µM (active) in assay [8].

Turning to `O=C(O)CCn1c2c(c3ccccc31)C[C@H](NS(=O)(=O)c1ccc(F)cc1)CC2`, the viability (% of control) in [1] turned out to be 118%. In addition, the Potency result in assay [2], in [3], in assay [4], in assay [5], in assay [6] and in assay [7] was “inactive” in each case.

Regarding `O=NN(CCCl)C(=O)NC1CCCCC1`, the viability (% of control) in assay [1] amounted to 102%. Besides, the Potency entry in assay [2], in [3], in assay [4], in [5], in assay [6] and in assay [7] was “inactive” throughout. Further, the Potency result in [8] and in assay [9] was “inactive” each time.

Regarding `CCC(=O)O[C@]1(C(=O)SCF)[C@H](C)C[C@H]2[C@@H]3C[C@H](F)C4=CC(=O)C=C[C@]4(C)[C@@]3(F)[C@@H](O)C[C@@]21C`, in assay [1], the viability (% of control) was determined as 52.2%. For the same molecule, the Potency result in assay [2], in [3], in assay [5], in [6], in assay [7] and in assay [8] was “inactive” in each case. Further, in assay [9], the Potency entry was “inactive”. In assay [4], the Potency is 16.6 µM (active).

For `NC(=O)c1ccc2[nH]ccc2c1`, the viability (% of control) in [1] came to 90.6%. In addition, the Potency entry in assay [2], in assay [3], in [4], in assay [5], in [6] and in assay [7] was “inactive” throughout.

For `C[C@@H]1CN(c2c(F)c(N)c3c(=O)c(C(=O)O)cn(C4CC4)c3c2F)C[C@H](C)N1`, the viability (% of control) in assay [1] was found to be 107% [at 23.2 µM]. Besides, the Potency result in assay [2], in assay [3], in assay [4], in [5], in [6] and in [7] was “inactive” in each case. Also, the Potency entry in assay [8] and in assay [9] was “inactive” in each case.

As for `COC(=O)Nc1nc2ccc(S(=O)c3ccccc3)cc2[nH]1` (centres undefined), the viability (% of control) in assay [1] is 22.2%. The Potency result in assay [2] and in assay [3] was “inactive” each time. Moreover, the Potency in assay [4] was 11.8 µM (active); in assay [5], 18.7 µM (active); in assay [6], 13.2 µM (active); in assay [7], 11.8 µM (active).

`CCN(C)C(=O)Oc1cccc([C@H](C)N(C)C)c1`: in [1], the viability (% of control) stood at 73.8%. For the same molecule, the Potency result in assay [2], in assay [3], in assay [4], in [5], in assay [6] and in assay [7] was “inactive” in each case. The Potency result in [8] and in assay [9] was “inactive” each time.

In the case of `COc1c(N2CCNC(C)C2)c(F)cc2c(=O)c(C(=O)O)cn(C3CC3)c12` (centres undefined), the viability (% of control) in assay [1] came out at 78%. The Potency result in assay [2], in [3], in assay [4], in assay [5], in assay [6] and in assay [7] was “inactive” throughout. Besides, the Potency result in assay [8] and in [9] was “inactive” in each case.

Turning to `O=S(=O)(O)CCS`, the viability (% of control) in assay [1] came out at 32.1%. In addition, the Potency result in assay [2], in [3], in assay [4], in assay [5], in assay [6] and in assay [7] was “inactive” throughout. Besides, the Potency result in assay [8] and in [9] was “inactive” in each case.

For the molecule `COC(c1ccccc1)(c1ccccc1)[C@H](Oc1nc(C)cc(C)n1)C(=O)O`, the viability (% of control) in assay [1] turned out to be 121%. In addition, the Potency entry in assay [2], in [3], in [4], in [5], in assay [6] and in [7] was “inactive” each time. In addition, the Potency result in [8] and in [9] was “inactive” each time.

Take `C1CCC(C(CC2CCCCN2)C2CCCCC2)CC1` (centres undefined): the viability (% of control) in [1] was 5.18%. Moreover, the Potency result in [2] and in [3] was “inactive” throughout. Besides, the Potency was 23.5 µM (active) in assay [4]; 13.2 µM (active) in assay [5]; 13.2 µM (active) in assay [6]; 16.6 µM (active) in assay [7]; 31.6 µM (active) in assay [8].

For `CCN1CCCC1CNC(=O)c1cc(S(N)(=O)=O)ccc1OC` (centres undefined), the viability (% of control) in [1] is 82.8%. In addition, the Potency result in assay [2], in [3], in assay [4] and in assay [6] was “inactive” each time. Besides, the Potency in assay [5] is 16.6 µM (active).

Regarding `O=C(N[C@H](CO)[C@H](O)c1ccc([N+](=O)[O-])cc1)C(Cl)Cl`, the viability (% of control) in assay [1] was found to be 116%. Moreover, the Potency entry in assay [2], in assay [3], in [4], in assay [5], in assay [6] and in assay [7] was “inactive” throughout. The Potency result in [8] and in assay [9] was “inactive” each time.

Consider `CNS(=O)(=O)CCc1ccc2[nH]cc(C3CCN(C)CC3)c2c1`, for which the viability (% of control) in assay [1] was 23.9%. For the same molecule, the Potency result in assay [2] and in assay [3] was “inactive” throughout. Moreover, the Potency in assay [4] is 0.372 µM (active); in assay [5], 0.235 µM (active); in assay [6], 2.64 µM (active); in assay [7] it was 1.48 µM (active).

`CCCc1nc(C)c2c(=O)[nH]c(-c3cc(S(=O)(=O)N4CCN(CC)CC4)ccc3OCC)nn12`: the viability (% of control) in [1] is 4.45%. Also, the Potency result in assay [2], in assay [3], in assay [8] and in assay [9] was “inactive” each time. Also, the Potency in assay [4] is 7.43 µM (active); in [5] it was 8.33 µM (active); in assay [6] it was 3.72 µM (active); in assay [7], 9.35 µM (active).

Take `Cc1ncc([N+](=O)[O-])n1CCO`: the viability (% of control) in [1] is 76.6%. Besides, the Potency entry in assay [2], in assay [3], in assay [4], in [5], in assay [6] and in [7] was “inactive” each time. For the same molecule, the Potency result in assay [8] and in assay [9] was “inactive” each time.

For `CN1CCN(c2c(F)cc3c(=O)c(C(=O)O)cn(CCF)c3c2F)CC1`, in assay [1], the viability (% of control) was found to be 98.4%. Moreover, the Potency entry in assay [2], in assay [3], in assay [4], in assay [5], in assay [6] and in assay [7] was “inactive” in each case. The Potency entry in assay [8] and in assay [9] was “inactive” throughout.

As to `Cc1cccc(N(C)C(=S)Oc2ccc3ccccc3c2)c1`, the viability (% of control) in [1] came to 79.3%. The Potency result in [2], in assay [3], in [4], in [5], in assay [6] and in assay [7] was “inactive” each time. Besides, the Potency result in [8] and in [9] was “inactive” throughout.

With `CC1(C)[C@H](C(=O)O)N2C(=O)C[C@H]2S1(=O)=O`, in assay [1], the viability (% of control) turned out to be 103%. The Potency entry in assay [2], in [3], in assay [4], in assay [5], in assay [6] and in [7] was “inactive” throughout.

With `CC(C(=O)O)c1ccc2c(c1)CC(=O)c1ccccc1S2` (centres undefined), the viability (% of control) in [1] is 19.4%. The Potency result in assay [2], in assay [3], in [4], in [5], in assay [6] and in [7] was “inactive” in each case.
